Compound activity (PubChem)
Rows were chosen to be rich in hits. Some 21% of all compounds tested hit in one or more screens of this group.
CHX counter – Cycloheximide Counterscreen for Small Molecule Inhibitors of Shiga Toxin. cell reporter, cycloheximide protein synthesis inhibition counterscreen. max response, %. 12% of 300,000 active; in the data active means max response mostly above about 13%, no sharp cut-off; inactive means mostly below about 14%; further: read at 38.3 µM for the half of the compounds with a filed dose
NS1 inh – qHTS Assay for Inhibitors of Influenza NS1 Protein Function | 0.4% of 270,000 active | Potency, µM (series often up to 46.1 µM); calls by dose curve; further: actives are rising curves; nearly all actives have a fitted effect of over 50% in size
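A cell-based growth assay was used: compounds that relieve NS1-induced slow growth of budding yeast raise OD600. Assay medium was yeast nitrogen base with ammonium sulphate and -URA supplement, pH 6.0, with 2% galactose.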
Pf growth 96h – Primary qHTS for delayed death inhibitors of the malarial parasite plastid, 96 hour incubation. P. falciparum luciferase reporter growth, 96 h. Potency, µM (top dose mostly 28.7 µM), actives largely listed as inhibitors. 6.9% of 320,000 active. AID 504834, 2011
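Compounds incubated with erythrocytes infected by luciferase-expressing P. falciparum (2% hematocrit, 0.05% parasitemia final) for 96 hours, 37 C in 5% CO2. Growth inhibition scored as decreased luciferase luminescence.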
Shiga toxin inh – A qHTS for Small Molecule Inhibitors of Shiga Toxin | Vero cells, Shiga toxin protein synthesis inhibition reporter | inhibition, % at 38.7 µM | AID 2315, 2010 | 9.2% of 290,000 active; in the data active means inhibition mostly above about 28%, no sharp cut-off; inactive means mostly below about 43%
Pf growth 48h – Primary qHTS for delayed death inhibitors of the malarial parasite plastid, 48 hour incubation. P. falciparum luciferase growth in erythrocytes, 48 h. Potency, µM (series often up to 28.7 µM), actives largely listed as inhibitors. 5.9% of 310,000 active. AID 504832, 2011
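Erythrocytes infected with P. falciparum carrying an integrated firefly luciferase reporter (2% hematocrit, 0.1% parasitemia final) were exposed to compounds in RPMI 1640 with 0.5% Albumax at 37 C, 5% CO2. Growth inhibition was scored as reduced luminescence.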
Each line names hits and unclear results; the compound was inactive in the other large screens. Unless noted, the call rests on the fitted dose curve; in most records, active means well fitted inhibition curve with a large enough effect; inconclusive means small, poorly fitted or top-dose-only effect, or another doubt; inactive means no such curve, though single readings can be large or run the other way.

O=C(COC(=O)c1cc[n+]([O-])cc1)Nc1ccc([N+](=O)[O-])cc1C(F)(F)F	none (no result: CHX counter, NS1 inh, Shiga toxin inh)
CCS(=O)(=O)Nc1cccc(C2=NN(S(=O)(=O)CC)C(c3cccs3)C2)c1 (stereo unspecified)	Pf growth 96h 13µM, Pf growth 48h inconclusive
CCOc1ccc2nnc(-c3ccc(Br)cc3)n2n1	none
O=C(Cn1cc([N+](=O)[O-])cn1)N1N=C(C(F)F)CC1(O)C(F)F (stereo unspecified)	none
COc1ccc([C@H]2CC(=O)C=C(c3cccc(OC(F)(F)F)c3)C2)cc1	Pf growth 48h inconclusive (no result: CHX counter, NS1 inh, Shiga toxin inh)
CC(C)CNC(=O)/C=C/c1cccs1	CHX counter 18.6, Pf growth 96h inconclusive
Cc1sc2ncnc(Sc3ccccc3C(=O)Nc3ccc(Br)cc3)c2c1C	CHX counter 29, NS1 inh inconclusive, Pf growth 96h 6.6µM, Shiga toxin inh 51, Pf growth 48h 9.3µM
CCOc1ccc(N(CC(=O)NCCc2ccccc2)S(=O)(=O)c2ccccc2)cc1	Pf growth 48h inconclusive
COc1ccc(S(=O)(=O)N2CCCCC2)cc1NC(=O)c1ccccc1	none (no result: CHX counter, NS1 inh, Shiga toxin inh)
O=C1CN(C(=O)Cn2ncc(Cl)c(Cl)c2=O)c2ccccc2N1	Pf growth 96h inconclusive (no result: NS1 inh)
NC(=O)C1CCN(c2nc(-c3ccc(Cl)cc3)cs2)CC1	Pf growth 48h inconclusive (no result: CHX counter, NS1 inh, Shiga toxin inh)
COc1ccc(NC(=O)C2CCCN2C(=O)OCc2ccccc2)c(OC)c1 (stereo unspecified)	none
CCc1nnc(NC(=O)COc2ccccc2[N+](=O)[O-])s1	CHX counter 10
COc1ccc(N(CC(=O)NC2CCCC2)C(=O)Cn2nnc(-c3ccc(F)cc3)n2)cc1OC	Pf growth 48h inconclusive
Cc1cc(C(C)(C)C)c(OC(=O)[C@@H]2OC(c3ccccc3)=C[C@H]2c2ccccc2)c(C(C)(C)C)c1	Pf growth 96h inconclusive, Pf growth 48h 5.2µM (no result: CHX counter, NS1 inh, Shiga toxin inh)
COc1cccc(-c2noc(-c3cccnc3)n2)c1	CHX counter 34, Pf growth 96h inconclusive, Shiga toxin inh 68
CCCCC(=O)Nc1ccc(NC(=O)CCCC)nc1	CHX counter 13
COc1ccc(C(=O)N(CN2CCCC2=O)c2ccccc2OC)cc1OC	Pf growth 96h 0.0041µM
O=S(=O)(Nc1ccncc1)c1cc(Cl)c(Cl)cc1Cl	Pf growth 96h 7.4µM
Cc1ccc(C(=O)n2cnnc2N)cc1	Pf growth 96h inconclusive
O=C(CCSCc1ccccc1Cl)N1CCN(c2cccc(Cl)c2)CC1	none
CN(CC(=O)Nc1c(Cl)cccc1Cl)C(=O)Cc1ccc(S(=O)(=O)N2CCOCC2)s1	none
COc1cc(C)ccc1OCc1cc(C(=O)NCc2ccncc2)no1	CHX counter 59, Shiga toxin inh 107
Cc1cc(C)nc(N/N=C/c2cccc3ccccc23)n1	CHX counter 47.3
CCC1Sc2ccc(S(=O)(=O)N3CCN(c4ccccc4)CC3)cc2NC1=O (stereo unspecified)	Pf growth 96h 10.4µM, Pf growth 48h inconclusive
COc1ccc2cc(CCNC(=O)CC(C)(C)C)c(=O)[nH]c2c1	none
COc1ccccc1N(CC(=O)NCCc1ccccc1)C(=O)CCC(=O)Nc1cc(C)ccn1	Pf growth 96h inconclusive
O=C(O)c1ccc(C(=O)c2ccc3c(c2)C(=O)N(CC2CCCO2)C3=O)cc1 (stereo unspecified)	Pf growth 96h inconclusive
COc1ccc(/C=N/Nc2nc(C)cc(-c3ccccc3)n2)c(OC)c1	Pf growth 96h inconclusive
COc1ccccc1N1CCN(C(=O)c2ccc(COc3cccc4c3OC(C)(C)C4)cc2)CC1	Pf growth 96h inconclusive, Pf growth 48h 10µM (no result: CHX counter, NS1 inh, Shiga toxin inh)
COc1c(C)cc(C(=O)C2CCCN(Cc3cccc(O)c3)C2)cc1C (stereo unspecified)	Pf growth 48h 11.7µM
CCOC(=O)c1cnc(-n2nc(C)cc2C)nc1NC(C)c1ccccc1 (stereo unspecified)	Pf growth 96h inconclusive, Pf growth 48h 2.08µM
O=c1oc2ccccc2cc1-c1csc(Cc2nc(-c3ccc(Br)cc3)cs2)n1	none
Cc1[nH][nH]c(=O)c1C(c1ccc(Br)cc1)c1c(C)[nH][nH]c1=O	Pf growth 96h inconclusive
COC(=O)C1=C(c2c(C)noc2C)C[C@@H]2CC[C@H]1N2C(=O)NCCOc1ccccc1Cl	Pf growth 48h inconclusive (no result: CHX counter, NS1 inh, Shiga toxin inh)
COc1cc(/C=C(/C#N)c2ccccc2)ccc1Oc1ccc([N+](=O)[O-])cn1	Pf growth 96h 0.93µM, Pf growth 48h 4.7µM
N#C/C(=C(/O)c1cccc(F)c1)c1nc2ccccc2s1	CHX counter 12
O=C(c1cccs1)N1CCN(Cc2ccccc2)CC1	none
COc1ccc(NC(=O)c2ccccc2SC)cc1OC	none (no result: Pf growth 48h)
